Assay results: ChEMBL document CHEMBL3988442, “University of Dundee, Small-Polar-MMV Screening Library” (2021)

Key:
[1] = target: T1, Aspartate--tRNA(Asp/Asn) ligase (Mycobacterium tuberculosis (strain ATCC 25618 / H37Rv)) (UniProt P9WFW3); assay: Assay for Asp RNA synthetase-1 from Mycobacterium tuberculosis; assay type: functional; design: scale not given: direction of the effect not stated beside the values; conditions: 30 µM; note: in the data most compounds retested in dose-response had high values
T1 sequence (whole entry): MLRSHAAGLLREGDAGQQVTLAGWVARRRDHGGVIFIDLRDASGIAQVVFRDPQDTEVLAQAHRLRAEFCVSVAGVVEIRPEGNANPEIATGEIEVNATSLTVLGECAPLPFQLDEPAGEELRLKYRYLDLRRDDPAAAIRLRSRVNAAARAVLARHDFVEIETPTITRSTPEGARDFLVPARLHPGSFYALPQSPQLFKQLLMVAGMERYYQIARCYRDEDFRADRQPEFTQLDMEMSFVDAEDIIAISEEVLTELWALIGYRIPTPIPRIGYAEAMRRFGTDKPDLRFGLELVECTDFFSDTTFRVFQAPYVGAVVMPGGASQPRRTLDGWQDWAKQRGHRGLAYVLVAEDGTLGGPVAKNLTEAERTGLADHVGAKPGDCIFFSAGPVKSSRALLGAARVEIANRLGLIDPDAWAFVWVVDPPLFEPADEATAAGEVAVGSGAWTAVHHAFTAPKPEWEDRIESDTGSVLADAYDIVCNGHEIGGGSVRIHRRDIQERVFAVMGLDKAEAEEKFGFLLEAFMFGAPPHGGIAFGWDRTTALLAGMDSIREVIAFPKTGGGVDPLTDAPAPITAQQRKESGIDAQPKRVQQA

[2] = target: Shiga toxin 2 (Escherichia coli O157:H7) (UniProt P09385+P09386); assay: E. coli 0.157:H7 Shiga Toxin SOP - stx2 screening assay; assay type: functional; design: scale not given: direction of the effect not stated beside the values; conditions: 30 µM

SMILES	Percent Effect [1] [%]	Percent Effect [2] [%]
CC(C(=O)Nc1ncccn1)N1CCCN(c2nccs2)CC1 (centres undefined)	0.767	-54.2
c1ccc(CC2CCN(Cc3ccnc(-c4cccnc4)n3)CC2)cc1	0.908	-6.53
CN(C)C(=O)Cc1nc(CN2CCCCC2Cn2cccn2)cs1 (centres undefined)	2.64	-25.1
CC(C)OCc1ccc(CNC(=O)CC(F)(F)F)cc1	-1.66	12.4
CCNC(=O)N(C)Cc1ccc(SC)c(OC)c1	4.58	0.0534
Cc1nc(C)n(CC2CCCCN2CCC(=O)Nc2cc(C)on2)n1 (centres undefined)	-3.42	5.91
Cc1noc(C)c1CN1CC[C@H]2OCC[C@@H](C(=O)N3CCCO3)[C@@H]2C1	-1.14	-15.4
Cc1cnccc1N1CCCN(C(=O)CCCS(N)(=O)=O)CC1	-1.55	-11.6
Cc1nc(C(C)(C)NC(=O)Nc2cccc(C#N)c2)no1	-0.287	-19.6
COc1ccc(C2=CCN(C(=O)CN(C)CC(C)C#N)CC2)cc1 (centres undefined)	-3.34	-65.5
Cc1ccc(C2CCCCCN2Cc2cn(C)nc2C)cc1 (centres undefined)	-5.2	-29
CC(=O)N1CCN(C(=O)CCOc2ccc(C(C)C)cc2)CC1	-2.21	38.9
CC(C)NC(=O)N1CCN(S(=O)(=O)C2CC2)CC2(CC(=O)N(C)C2)C1 (centres undefined)	-1.56	-20.5
O=C(c1cnco1)N1C[C@@H]2CC[C@H](Oc3cccc(F)c3)[C@@H]2C1	-3.5	-73.9
C1CCCN(c2nc(C3CC3)ns2)CC1	-2.7	-28.7
O=S(=O)(c1cccs1)N1CCCn2nnc(CN3CCCCC3)c2C1	5.59	-16.9
Cc1cccc(-c2nc(CN3CCc4cnc(C)nc4C3)no2)c1	4.76	6.99
c1cnc(NCc2ncn3c2CN(Cc2cccnc2)CCC3)nc1	-2.66	-5.14
Cn1cnc(-c2cc(C(=O)N3CCOCC3)c3ccccn23)c1	1.18	-6.75
COc1cccc(N2CCN(CC(O)c3cc(C)sc3C)CC2)c1 (centres undefined)	0.432	6.38
CC1CN(C)c2ccccc2CN1C(=O)CSc1ccncc1 (centres undefined)	6.09	-6.66
COCCN1CCOCC2(CCCN(Cc3ccc(C)o3)C2)C1 (centres undefined)	-0.582	-6.63
